Where “and” joins values, the source holds several entries; their conditions need not be identical. Equal entries are not always repeated. About 2,600 (16%) of roughly 16,000 compounds were called active. About 20% were inconclusive and are not listed. Calls follow the shape of the dose curve; as a rule, active = well fitted curve in the direction sought with a large enough effect; inconclusive = small, poorly fitted or top-dose-only effect, or effect the other way; inactive = no such curve, though single readings can be large or run the other way. Only a selection was taken, and actives are over-represented in it overall.
Molecular target: Cytochrome P450 2D6 (Homo sapiens) (UniProt P10635)
Test: Cytochrome panel assay with activity outcomes
Conditions: recombinant CYP, pro-luciferin dealkylation, luminescence, p450-cyp2d6; series mostly up to 57.1 µM
% is scaled to controls: 0 for no effect and ±100 for the full control effect.

Sequence of Cytochrome P450 2D6 (Homo sapiens) (P10635 whole entry, looked up): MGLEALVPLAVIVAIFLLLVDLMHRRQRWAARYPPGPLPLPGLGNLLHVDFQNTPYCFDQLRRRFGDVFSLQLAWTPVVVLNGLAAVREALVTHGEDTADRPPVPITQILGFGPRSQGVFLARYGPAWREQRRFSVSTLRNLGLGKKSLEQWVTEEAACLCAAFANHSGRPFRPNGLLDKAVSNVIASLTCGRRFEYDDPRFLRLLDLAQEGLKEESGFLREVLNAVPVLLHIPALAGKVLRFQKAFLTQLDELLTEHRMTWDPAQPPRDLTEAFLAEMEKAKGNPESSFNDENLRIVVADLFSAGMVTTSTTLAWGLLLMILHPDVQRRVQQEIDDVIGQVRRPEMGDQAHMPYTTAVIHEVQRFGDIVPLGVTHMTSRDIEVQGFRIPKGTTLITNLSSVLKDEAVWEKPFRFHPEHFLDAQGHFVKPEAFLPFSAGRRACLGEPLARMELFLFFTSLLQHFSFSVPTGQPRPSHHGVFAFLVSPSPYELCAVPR

| SMILES | activity, negative = inhibition | AC50 |
| --- | --- | --- |
| CC(C)NC(=O)N1CCCC2(CCN(C(=O)Oc3ccccc3)CC2)C1 | – | inactive |
| Cc1cc2c(C(F)(F)F)cc(=O)oc2c2c1NCCC2 | – | inactive |
| NC(=O)COc1c(F)cc(SCCNS(=O)(=O)c2ccccc2)cc1F | – | inactive |
| Cc1ccc(CCN2CC(C(=O)N3CCC4(CC3)OCCO4)CC2=O)cc1 (stereo not given) | – | inactive |
| COc1ccc2c(c1)CCC1[C@@H]2CCC2(C)[C@@H](NCCCCCCN3C(=O)C=CC3=O)CC[C@@H]12 (stereo not given in full) | – | 10 µM (active) |
| C[C@]12CC[C@H](O)C[C@@H]1CC[C@H]1[C@H]2CC[C@]2(C)C(=O)CC[C@@H]12 | – | inactive |
| C=C[C@H]1CN2CC[C@@H]1C[C@H]2[C@@H](O)c1ccnc2ccccc12 | – | 3.16 µM (active) and 501 nM (active) |
| N=C(N)c1ccc(-c2ccc(-c3ccc(C(=N)N)cc3)o2)cc1 | 11.8% [at 11.4 µM] (inactive) | – |
| NC[C@H](O)c1ccc(O)cc1 | – | inactive |
| O=C(O)[C@@H](O)[C@@H](O)[C@@H]1[O][Sb][O][C@@H]1CO | 12.5% [at 11.4 µM] (inactive) | – |
| Ic1ccccc1CN[C@@H]1C2CCN(CC2)[C@H]1C(c1ccccc1)c1ccccc1 | – | 0.0631 µM (active) |
| COc1cccc(-n2c(O)c(C=NCCN3CCOCC3)c(=O)[nH]c2=O)c1 | – | inactive |
| CC[C@@H]1CN2CCc3cc(OC)c(OC)cc3[C@H]2C[C@@H]1C[C@@H]1NCCc2cc(OC)c(OC)cc21 | – | inactive |
| CCN(CC)c1ccc(/C=C2/C(=O)NC(=O)N(CC3CCCO3)C2=O)cc1 (stereo not given) | – | inactive |
| COc1cc(CNC(=O)CCCC/C=C\C(C)C)ccc1O | – | inactive |
| Oc1ccc([C@H](O)[C@@H]2CCCCN2)cc1O | 15.6% [at 11.4 µM] (inactive) | – |
| CN1C2CCC1CC(OC(=O)c1ccc(Cl)cc1)C2 (stereo not given) | – | 0.224 µM (active) |
| CC(C)C(=O)Nc1ccc([N+](=O)[O-])c(C(F)(F)F)c1 | – | inactive |
| O=C(O)[C@@H]1[C@H](C(=O)O)[C@]2(Cl)C(Cl)=C(Cl)[C@@]1(Cl)C2(Cl)Cl | -8.74% [at 11.4 µM] (inactive) | – |
| COc1ccc(-n2nc(C(F)(F)F)cc2-c2ccc(Cl)cc2)cc1 | – | inactive |
| O=C1c2ccccc2-c2cc([N+](=O)[O-])c([N+](=O)[O-])cc21 | – | 3.16 µM (active) |
| COc1cc(C=C(C#N)C#N)cc(O)c1O | – | inactive |

| SMILES | activity, negative = inhibition | AC50 |
| --- | --- | --- |
| CN(C)CCC=C1c2ccccc2CCc2ccccc21 | – | 7.94 µM (active) |
| c1ccc2c(c1)-c1ccccc1C2N1CC2CCC(CC2)C1 | – | 3.98 µM (active) |
| CCN1C[C@@]2(COC)[C@H]3[C@@H](OC)[C@H]4C1[C@@]3([C@H](OC)C[C@@H]2O)[C@H]1C[C@@]2(O)[C@@H](OC(=O)c3ccccc3)[C@@H]1[C@@]4(OC(C)=O)[C@H](O)[C@@H]2OC | – | inactive |
| O=P(O)(O)CCP(=O)(O)O | 10.1% [at 11.4 µM] (inactive) | – |
| CC[N+](CC)(CC)CCOc1cccc(OCC[N+](CC)(CC)CC)c1OCC[N+](CC)(CC)CC | – | inactive |
| CN(C)CS/C(N)=N/[C@H](O)C(Cl)(Cl)Cl | -6.69% [at 11.4 µM] (inactive) | – |
| N[C@@H](CCCP(=O)(O)O)C(=O)O | – | inactive |
| NC(=NCc1ccc(Cl)cc1)SCCCc1cnc[nH]1 | – | 12.6 µM (active) |
| C[C@H](Br)C(=O)N[C@H](CO)C(=O)O | 5.11% [at 11.4 µM] (inactive) | – |
| Oc1ccc2c3c1O[C@H]1c4[nH]c5c(c4C[C@@]4(O)[C@@H](C2)N(CC2CC2)CC[C@]314)C[C@]1(O)[C@H]2Cc3ccc(O)c4c3[C@@]1(CCN2CC1CC1)[C@@H]5O4 | – | inactive |
| COc1ccc(OC)c([C@H](O)[C@H](C)N)c1 | – | inactive |
| CCN(CC)C(=O)N[C@H]1C[C@H]2c3cccc4[nH]cc(c34)C[C@@H]2N(C)C1 | – | 0.0398 µM (active) |
| COCCCN1Cc2ccccc2C1=N | – | 12.6 µM (active) |
| CC(C)CN1CC2(CCN(C(=O)Oc3ccccc3)CC2)C1 | – | inactive |
| COc1ccc2[nH]c3c(c2c1)CCNC3 | – | 12.6 µM (active) |
| O=[N+]([O-])O[C@H]1CO[C@H]2[C@H]1OC[C@@H]2O[N+](=O)[O-] | – | inactive |
| COc1ccc2c(c1OC)C(=O)O[C@H]2[C@H]1c2cc3c(cc2CCN1C)OCO3 | – | inactive |
| CC(=O)O[C@H]1C[C@@H](O[C@@H]2[C@H](C)O[C@H](O[C@@H]3[C@H](C)O[C@H](O[C@@H]4CC[C@@]5(C)[C@@H](CC[C@]6(C)[C@]5(C)C[C@H](O)[C@]5(C)[C@@H](C7=CC(=O)OC7)CC[C@@]56O)C4)C[C@@H]3O)C[C@@H]2O)O[C@@H](C)[C@H]1O[C@H]1O[C@@H](CO)[C@@H](O)[C@@H](O)[C@@H]1O | – | inactive |
| CN(C)CCCc1c[nH]c2ccccc12 | -8.71% [at 11.4 µM] (inactive) | – |
| CC(=O)OCC(=O)[C@@H]1CC[C@H]2[C@H]3CC[C@H]4C[C@@H](O)CC[C@]4(C)[C@@H]3C(=O)C[C@@]12C | 3.28% [at 25.6 µM] (inactive) | – |
| C[C@](N)(CCP(=O)(O)O)C(=O)O | – | inactive |
| C[N+](C)(C)CCCCCC[N+](C)(C)C | – | inactive |

| SMILES | activity, negative = inhibition | AC50 |
| --- | --- | --- |
| N#C/C(=C\c1ccc(O)c(O)c1)C(=O)NCCCNC(=O)/C(C#N)=C/c1ccc(O)c(O)c1 | – | inactive |
| C[C@]1(C(=O)O)[C@@H]2CC[C@@H](O2)[C@@]1(C)C(=O)O | – | inactive |
| O=C(CCN1CC2CCC(CC2)C1)c1cccs1 | – | 2 µM (active) |
| N=C1c2ccccc2CN1NC(=O)c1ccc(Cl)cc1 | – | 0.794 µM (active) |
| CN1CCC(c2c[nH]c3ccc(O)cc23)CC1 | – | inactive |
| C1CCc2nnnn2CC1 | -0.778% [at 25.6 µM] (inactive) | – |
| CC(C)CNC(=S)NC1CC2CCCC(C1)N2Cc1ccco1 (stereo not given) | – | 2 µM (active) |
| C=C1CC[C@H](O)C/C1=C/C=C1\CCC[C@]2(C)[C@H]1CC[C@H]2[C@@H](C)CCCC(C)C | – | inactive |
| CC[C@@]1(O)C(=O)OCc2c1cc1n(c2=O)Cc2cc3ccccc3nc2-1 | – | inactive |
| CO[C@@H]1CC=C2CCN3CCC4=C(CC(=O)OC4)[C@]23C1 | – | inactive |
| COC(=O)C(O)(c1c(C)[nH]c2ccccc12)C(F)(F)F (stereo not given) | – | inactive |
| NC(=O)CI | – | inactive |
| Cc1c2ccncc2c(C)c2c1[nH]c1ccccc12 | – | 6.31 µM (active) |
| NC[C@@H](CC(=O)O)c1ccc(Cl)cc1 | – | inactive |
| COc1ccc(C(=O)c2c(C)n(CCN3CCOCC3)c3cc(I)ccc23)cc1 | – | inactive |
| CCCC[N+]12CCC(CC1)C(C(=O)c1cccs1)C2 (stereo not given) | – | 0.282 µM (active) |
| CCC(=Nc1cc(OC)ccc1OC)c1c(O)[nH]c(=O)[nH]c1=O | – | inactive |
| NC[C@H](O)c1cc(O)c(O)cc1F | – | inactive |
| N=C1c2ccccc2CN1NC(=O)c1ccc(F)cc1 | – | 1.26 µM (active) |
| O=[As](O)(O)c1ccc(N=Nc2ccc(O)cc2)cc1 | 2.25% [at 11.4 µM] (inactive) | – |
| CN1CCC2(CC1)CCN(C(=O)Oc1ccccc1)CC2 | – | inactive |

From PubChem BioAssay AID1851 (National Center for Advancing Translational Sciences (NCATS), 2009)
